This is a sample that favours compounds with a hit; in the whole collection about 0.78% have one here.
NR5A2 inv ag = LRH-1 (NR5A2) inverse agonists, primary screen, cell-based, luminescence, HEK293T, StAR-luciferase reporter; Nuclear receptor subfamily 5 group A member 2 (Homo sapiens), O00482; LRH-1 transfected, 24 h; inhibition, % at 3.6 µM; actives 0.13% (n = 360,000); AID 602396, 2012;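 active = inhibition above the mean inhibition of all tested compounds plus 3 SD, cut at about 73% in these data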;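 also: 0% = DMSO wells and 100% = reporter-only cells lacking LRH-1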
NCOA3 inh = SRC3 coactivator transcriptional activity inhibitors, primary screen, cell-based, luminescence | HEK293 GAL4-SRC3 luciferase reporter | inhibition, % at 3.6 µM | Nuclear receptor coactivator 3 (Homo sapiens), Q9Y6Q9 | actives 0.17% (n = 360,000);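 active = inhibition above a per-campaign cutoff, the mean of all compounds plus 3 SD, cut at about 60% in these data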;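 also: 0% = DMSO-treated cells and 100% = gossypol-treated cells at 36 µM; higher means less SRC3-driven luciferase light from the GAL4 reporter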
NCOA1 inh = SRC1 coactivator transcriptional activity inhibitors, primary screen, cell-based, luminescence. Nuclear receptor coactivator 1 (Homo sapiens), Q15788. HEK293 GAL4-SRC1 luciferase reporter. inhibition, % at 3.6 µM. actives 0.12% (n = 360,000);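 active = inhibition above the campaign mean plus 3 SD, with each screening campaign given its own cutoff, cut at about 60% in these data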;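 also: 0% = DMSO treated cells and 100% = gossypol at 36 µM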
SRC2 inh = inhibition of GAL4-SRC2 driven luciferase reporter, primary screen, SRC2 inhibitor project, cell-based, luminescence | Nuclear receptor coactivator 2 (Homo sapiens), Q15596 | HEK293 GAL4-SRC2 luciferase reporter | inhibition, % at 9 µM | actives 0.17% (n = 370,000) | AID 651957, 2012;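 active = inhibition above the mean inhibition of all tested compounds plus 3 SD, set per campaign, cut at about 52% in these data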;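 also: 0% = DMSO treated cells and 100% = cells given Gossypol at 36 µM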
EBV LMP1 NFkB = EBV LMP1-driven NF-kappaB luciferase reporter inhibitors, primary screen, cell-based, luminescence, single point; AID 504558, 2011; inhibition, % at 12.5 µM; LMP1-induced NF-kappaB luciferase reporter cells; actives 0.69% (n = 350,000); in the data active = inhibition above about 41%;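 also: 0% = neutral control wells and 100% = reference inhibitor control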
Active calls of the source: *; ? = inconclusive; / = not tested or not shown.

SMILES	NR5A2 inv ag	NCOA3 inh	NCOA1 inh	SRC2 inh	EBV LMP1 NFkB
COc1ccc(NC(=O)/C(C#N)=C/c2cc(C)n(-c3ccc(N4CCOCC4)c([N+](=O)[O-])c3)c2C)cc1	19	5	-1	19	44*
Cc1ccc(C(=O)Nc2nc3ccccc3[nH]2)cc1	0	7	4	50	63*
Cc1ccc(S(=O)(=O)NC(=O)NCCc2ccccc2)cc1	13	-5	5	16	4
CN=C1S/C(=C\c2ccc(O)c(OC)c2)C(=O)N1C	-54	-85	-115	-67	/
CCOC(=O)C1(Cc2ccccc2)CCN(Cc2ccnc3ccccc23)CC1	/	/	/	35	/
CC(=O)c1ccc2noc(-c3ccccc3)c2c1	4	11	-1	14	-4
O=C(N/N=C/c1ccc2ncccc2c1)c1cc(-c2cccs2)nc2ccccc12	-29	-18	-37	-5	-1
CCC(=O)NC(c1ccc(C)cc1)c1ccc2cccnc2c1O (configuration not stated)	19	64*	41	34	?
C=C1C(=O)C23C(O)C1CCC2C12CCCC(C)(COC(C)=O)C1C(O)C3(O)OC2 (configuration not stated)	77*	74*	77*	20	?
Nc1ccc2nc(-c3ccc(N)c(Cl)c3)[nH]c2c1	-83	-62	-61	-35	-11
CCCCC(=O)NC(c1ccc(OC)cc1)c1ccc2cccnc2c1O (configuration not stated)	103*	36	14	5	65*
Cn1cc(C2(C)CCOc3ccccc32)c2ccccc21 (configuration not stated)	/	/	/	14	/
CC(C)CNC(=O)C1CSCCS(=O)(=O)N1Cc1ccccc1 (configuration not stated)	/	/	/	-20	/
Cc1cccc(C(=O)N2CCN(c3ccc(C(F)(F)F)cn3)CC2)c1C	-1	6	3	1	45*
CCNC(=O)N(CC)C[C@H]1N[C@@](Cc2ccccc2)(C(=O)OC)[C@H]2C(=O)N(Cc3ccccc3)C(=O)[C@@H]12	-11	-1	-7	1	-2
COc1ccc(N=Nc2ccc(O)c3ncccc23)cc1	-7	-43	-30	4	?
Oc1ccc(Nc2ccnc3cc(Cl)ccc23)cc1	-11	-10	-28	-33	12
Cc1ccc(C(=O)NNC(=O)Cc2nc3nc(C)cc(C)n3n2)cc1	-26	-6	12	-5	/
COc1ccc(-n2c(SCC(=O)Nc3cc(C)c(NC(=O)c4ccccc4)cc3OC)nnc2-c2cccnc2)cc1	/	/	/	2	/
COc1ccc(OC)c(S(=O)(=O)NCCc2csc(-c3cccnc3)n2)c1	0	21	11	28	-3
Cc1ccc(C(=O)Nc2cccc(C(F)(F)F)c2)cc1Nc1ncnc2nc[nH]c12	-10	7	-2	15	44*
COc1ccc(C(CNC(=O)C(CCSC)NC(=O)c2ccccc2Cl)N2CCCCC2)cc1 (configuration not stated)	-5	-6	-21	8	71*
O=C(O)c1cccc(N/N=C/c2ccc(OC(F)(F)F)cc2)c1	-225	-101	-163	-46	39
O=C1NC(Cc2ccccc2)C(=O)N1Cc1cc([N+](=O)[O-])cc2c1OCOC2 (configuration not stated)	-15	6	-11	1	55*
CCc1ccc(-c2nc(CS(=O)CC(=O)NCc3ccco3)c(C)o2)cc1 (configuration not stated)	41	33	21	54*	17
SMILES	NR5A2 inv ag	NCOA3 inh	NCOA1 inh	SRC2 inh	EBV LMP1 NFkB
Cn1c(=O)c(=O)n(C)c2cc(S(=O)(=O)N3CCN(Cc4ccc5c(c4)OCO5)CC3)ccc21	/	/	/	-7	/
CCCOc1ccc(C(CC(=O)O)NC(=O)c2sc3ccccc3c2Cl)cc1 (configuration not stated)	13	-2	-41	-27	-6
Cc1ccc(NC(=O)/C=N/OCC(=O)NCc2ccccc2Cl)cc1	0	0	0	-13	48*
CC(=O)OC12CCCN(C1)/C(=C/c1ccccc1)C2 (configuration not stated)	/	/	/	-8	/
CC(C)N1C(=O)CCC1C(=O)N1CCN(c2ccc(F)cc2)CC1 (configuration not stated)	13	3	4	-12	1
CC1C/C(=C\c2cccnc2)C(=O)/C(=C/c2cccnc2)C1 (configuration not stated)	56	11	-199	80*	92*
COc1ccc(C)cc1N=Nc1ccc(O)c2ncccc12	5	54	40	14	86*
c1ccc(-c2nnc(NC3=NCCC3)o2)cc1	-135	-76	-89	-45	6
COC(=O)C1CN(Cc2cn(Cc3ccc(Cl)cc3)nn2)CCS(=O)(=O)N1Cc1ccc(F)cc1 (configuration not stated)	/	/	/	10	/
O=C(CNCc1ccccc1[N+](=O)[O-])N1CCC2(CC1)OCCO2	/	/	/	-28	/
CCCC(=O)N1CCC[C@]2(CC[C@H](CCC(C)=O)O2)C1	/	/	/	15	/
COc1ccc(-c2cc3c(=O)n(CC(=O)NCCCN4CCC(Cc5ccccc5)CC4)ncn3n2)cc1	-49	-56	-62	-41	16
O=C1C=C(c2cc3ccccc3s2)CCC1	-88	-54	-59	-36	51*
CN(C)c1ccc(C=NNC(=O)c2cccc3ccccc23)c(Cl)c1	-3	4	0	6	74*
O=C(N/N=C/c1cccc(O)c1)c1ccc2c(c1)OCCO2	-123	-71	-77	-62	64*
COc1ccc2cc(-c3cc(C(=O)O)c4ccccc4n3)ccc2c1	-149	-124	-158	-33	66*
COCc1cccc(-c2cc(C(=O)OC)c3n(c2=O)CCC3)c1	/	/	/	-8	/
COC1=C[C@H](C(=O)NCc2ccc(Br)cc2)[C@H](C)[C@@H](c2ccccc2)CC1=O	/	/	/	18	/
COc1cc([C@@H]2c3cc4c(cc3[C@H](O)[C@H]3COC(=O)[C@H]23)OCO4)cc(OC)c1OC	32	27	-7	14	-4
CC(C)C[C@@H](CO)N1Cc2nnn(Cc3ccccc3)c2-c2ccccc2S1(=O)=O	/	/	/	18	/
Cc1ccc(NC2=C(Cl)C(=O)c3ccccc3C2=O)cc1	-37	-86	-72	-39	-6
CC1(C)C2CCC1(C)C(OCC[N+](C)(C)CC(=O)OC1CCCCC1)C2 (configuration not stated)	11	12	-7	-22	68*
COc1ccc(OC)c(CNC(=O)CCn2nc(C)c3c(C)n(-c4ccccc4)nc3c2=O)c1	4	-9	-18	-29	-4
C#CCN(C[C@@H]1[C@@H](OC(=O)NCc2ccccc2F)[C@@H](OC(=O)NCc2ccccc2F)Cn2c(=O)n(CCCCCC)c(=O)n21)S(=O)(=O)c1ccc(C)cc1	16	-7	-2	0	-29
Cc1ccc(-c2nc(C3CCCN(S(=O)(=O)c4ccc(C)c(C)c4)C3)no2)cc1 (configuration not stated)	/	/	/	-1	/
CC(=O)Oc1ccc(C(=O)Nc2cccnc2)cc1	-7	-2	-4	-9	85*
COc1ccc2cc3c(N)nn(C(=O)c4ccccc4[N+](=O)[O-])c3nc2c1	50	57	49	37	63*
CC(C)C[C@H]1COc2cc(Br)ccc2S(=O)(=O)N1Cc1cn(CCC2OCCO2)nn1	/	/	/	-15	/
Cc1cc(=S)[nH]c2ccccc12	5	4	-12	-3	63*
CCON1C(=O)C2(CCCCC2)C(=O)C12C=CCCC2 (configuration not stated)	-12	-1	2	-13	85*
